# Shown is part of a subset that was picked to be rich in the strongest signals.
# How the values were obtained:
# Test in all cases: glycan array binding signal (z-score within array); higher = stronger binding
# Conditions in all cases: glycan notation: IUPAC condensed, linker removed
# [1] = test system: Gal(b1-3)GalNAc(b1-4)Gal(b1-4)Glc
# Outline: (§1)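 Glycan array data were curated from 3228 arrays in the Consortium for Functional Glycomics database and kept only where the protein sequence was available. Glycan names were converted to IUPAC-condensed notation, and columns mapping to the same glycan were averaged. The binding signal is a within-array Z-score, averaged across arrays of the same protein sequence at different concentrations or buffers and across linkers. Negative Z-scores can be read as non-binding.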
# [2] = test system: Gal(b1-3)GalNAc(b1-4)[Neu5Ac(a2-3)]Gal(b1-4)Glc
# Outline: as §1
# [3] = test system: Gal(b1-3)GlcNAc(b1-2)Man(a1-3)[GlcNAc(b1-4)][Gal(b1-3)GlcNAc(b1-2)Man(a1-6)]Man(b1-4)GlcNAc(b1-4)GlcNAc
# Outline: as §1
# Gal(b1-3)Gal = test system: Gal(b1-3)Gal
# Outline: as §1
# [4] = test system: Gal(b1-3)GlcNAc(b1-3)Gal(b1-4)GlcNAc
# Outline: as §1
# [5] = test system: Gal(b1-3)GlcNAc(a1-6)Gal(b1-4)GlcNAc
# Outline: as §1
# [6] = test system: Gal(b1-3)GlcNAc(b1-3)Gal(b1-4)GlcNAc(b1-2)[Gal(b1-3)GlcNAc(b1-3)Gal(b1-4)GlcNAc(b1-6)]Man(a1-6)[Gal(b1-3)GlcNAc(b1-3)Gal(b1-4)GlcNAc(b1-2)Man(a1-3)]Man(b1-4)GlcNAc(b1-4)[Fuc(a1-6)]GlcNAc
# Outline: as §1
# [7] = test system: Gal(b1-3)GlcNAc(b1-2)Man(a1-3)[Gal(b1-3)GlcNAc(b1-2)Man(a1-6)]Man(b1-4)GlcNAc(b1-4)GlcNAc
# Outline: as §1
# [8] = test system: Gal(b1-3)GlcNAc(b1-2)Man(a1-3)[Gal(b1-3)GlcNAc(b1-2)Man(a1-6)]Man(b1-4)GlcNAc(b1-4)[Fuc(a1-6)]GlcNAc
# Outline: as §1
# [9] = test system: Gal(b1-3)GlcNAc(b1-3)Gal(b1-4)GlcNAc(b1-6)[Gal(b1-3)GlcNAc(b1-3)]Gal(b1-4)Glc
# Outline: as §1
# Avaren (Actinomycete K97), sequence (chain, as listed by the source): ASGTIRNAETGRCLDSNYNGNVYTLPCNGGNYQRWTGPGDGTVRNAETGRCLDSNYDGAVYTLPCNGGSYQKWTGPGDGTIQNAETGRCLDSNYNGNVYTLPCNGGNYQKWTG
# Regenerating Gene IV (Homo sapiens), Q9BYZ8, sequence (Q9BYZ8 whole entry, looked up): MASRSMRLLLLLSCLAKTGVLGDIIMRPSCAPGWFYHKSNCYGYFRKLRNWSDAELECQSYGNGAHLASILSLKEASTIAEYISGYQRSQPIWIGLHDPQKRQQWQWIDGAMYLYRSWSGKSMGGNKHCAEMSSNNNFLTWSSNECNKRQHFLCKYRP
# PILRb (Mus musculus), Q2YSF2, sequence (Q2YSF2 entry or part of it): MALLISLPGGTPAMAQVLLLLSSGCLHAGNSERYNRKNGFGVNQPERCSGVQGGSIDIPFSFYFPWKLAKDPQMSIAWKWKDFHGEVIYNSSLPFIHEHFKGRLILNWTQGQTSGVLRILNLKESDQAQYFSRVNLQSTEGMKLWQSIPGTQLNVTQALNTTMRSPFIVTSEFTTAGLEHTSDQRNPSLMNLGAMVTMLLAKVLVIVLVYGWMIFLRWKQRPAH
# CHI3L1 (Homo sapiens), P36222, sequence (P36222 whole entry): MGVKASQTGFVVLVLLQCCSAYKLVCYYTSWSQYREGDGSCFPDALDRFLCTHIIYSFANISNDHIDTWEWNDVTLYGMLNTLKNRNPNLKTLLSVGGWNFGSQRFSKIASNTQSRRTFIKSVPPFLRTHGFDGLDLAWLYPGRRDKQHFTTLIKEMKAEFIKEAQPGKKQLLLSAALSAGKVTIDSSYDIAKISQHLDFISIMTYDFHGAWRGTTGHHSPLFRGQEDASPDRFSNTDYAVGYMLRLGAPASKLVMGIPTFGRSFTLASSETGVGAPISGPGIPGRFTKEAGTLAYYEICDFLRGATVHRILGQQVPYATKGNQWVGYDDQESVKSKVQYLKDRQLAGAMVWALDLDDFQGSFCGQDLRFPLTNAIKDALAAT
# Neurocan (Homo sapiens), O14594, sequence (O14594 other isoform, or with tags, fused parts or gaps): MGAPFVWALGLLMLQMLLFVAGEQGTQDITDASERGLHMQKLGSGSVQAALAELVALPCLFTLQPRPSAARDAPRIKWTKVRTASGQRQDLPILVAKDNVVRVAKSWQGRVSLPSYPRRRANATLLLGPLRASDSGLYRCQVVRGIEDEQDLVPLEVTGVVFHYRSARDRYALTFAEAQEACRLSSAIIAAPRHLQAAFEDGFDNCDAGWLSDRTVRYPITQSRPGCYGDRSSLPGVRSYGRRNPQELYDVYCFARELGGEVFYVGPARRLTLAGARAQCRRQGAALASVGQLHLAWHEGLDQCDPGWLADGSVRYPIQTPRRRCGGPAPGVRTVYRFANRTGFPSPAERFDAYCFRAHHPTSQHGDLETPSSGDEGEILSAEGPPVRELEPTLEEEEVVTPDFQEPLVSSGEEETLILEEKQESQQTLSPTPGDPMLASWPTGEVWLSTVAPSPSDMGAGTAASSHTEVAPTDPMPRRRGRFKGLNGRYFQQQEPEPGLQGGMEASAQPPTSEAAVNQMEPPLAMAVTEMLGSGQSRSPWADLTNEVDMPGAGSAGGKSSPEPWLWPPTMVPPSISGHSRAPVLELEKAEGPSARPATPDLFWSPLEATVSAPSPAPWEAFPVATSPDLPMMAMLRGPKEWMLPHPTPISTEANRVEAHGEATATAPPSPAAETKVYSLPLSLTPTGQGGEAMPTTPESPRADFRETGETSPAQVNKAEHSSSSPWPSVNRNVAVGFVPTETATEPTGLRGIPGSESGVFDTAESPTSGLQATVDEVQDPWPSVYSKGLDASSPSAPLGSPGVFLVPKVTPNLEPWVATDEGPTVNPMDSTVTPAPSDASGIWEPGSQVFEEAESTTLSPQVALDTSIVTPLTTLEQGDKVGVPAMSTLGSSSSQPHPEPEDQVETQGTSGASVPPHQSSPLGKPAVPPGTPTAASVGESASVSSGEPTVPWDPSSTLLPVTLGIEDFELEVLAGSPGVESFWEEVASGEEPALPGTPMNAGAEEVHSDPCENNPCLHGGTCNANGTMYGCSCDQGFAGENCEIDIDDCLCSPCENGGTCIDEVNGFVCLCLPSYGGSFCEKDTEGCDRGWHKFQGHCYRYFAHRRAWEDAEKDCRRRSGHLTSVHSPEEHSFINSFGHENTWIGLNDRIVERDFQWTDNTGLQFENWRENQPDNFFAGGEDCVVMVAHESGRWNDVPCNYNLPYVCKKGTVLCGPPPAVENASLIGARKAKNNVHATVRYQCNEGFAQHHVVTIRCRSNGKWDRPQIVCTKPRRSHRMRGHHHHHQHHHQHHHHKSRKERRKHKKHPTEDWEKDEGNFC
# PILRa (Mus musculus), Q2YSF3, sequence (Q2YSF3 entry or part of it): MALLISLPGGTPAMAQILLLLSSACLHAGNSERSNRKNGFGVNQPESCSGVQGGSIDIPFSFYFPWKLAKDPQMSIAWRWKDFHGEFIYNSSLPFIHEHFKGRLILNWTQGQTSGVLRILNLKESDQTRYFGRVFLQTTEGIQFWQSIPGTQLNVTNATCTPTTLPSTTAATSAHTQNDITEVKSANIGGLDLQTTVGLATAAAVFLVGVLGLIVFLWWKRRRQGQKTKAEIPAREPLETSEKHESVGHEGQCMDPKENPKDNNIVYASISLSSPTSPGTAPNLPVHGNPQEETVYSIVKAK
# C3b (Homo sapiens), P01024, sequence (P01024 23-667): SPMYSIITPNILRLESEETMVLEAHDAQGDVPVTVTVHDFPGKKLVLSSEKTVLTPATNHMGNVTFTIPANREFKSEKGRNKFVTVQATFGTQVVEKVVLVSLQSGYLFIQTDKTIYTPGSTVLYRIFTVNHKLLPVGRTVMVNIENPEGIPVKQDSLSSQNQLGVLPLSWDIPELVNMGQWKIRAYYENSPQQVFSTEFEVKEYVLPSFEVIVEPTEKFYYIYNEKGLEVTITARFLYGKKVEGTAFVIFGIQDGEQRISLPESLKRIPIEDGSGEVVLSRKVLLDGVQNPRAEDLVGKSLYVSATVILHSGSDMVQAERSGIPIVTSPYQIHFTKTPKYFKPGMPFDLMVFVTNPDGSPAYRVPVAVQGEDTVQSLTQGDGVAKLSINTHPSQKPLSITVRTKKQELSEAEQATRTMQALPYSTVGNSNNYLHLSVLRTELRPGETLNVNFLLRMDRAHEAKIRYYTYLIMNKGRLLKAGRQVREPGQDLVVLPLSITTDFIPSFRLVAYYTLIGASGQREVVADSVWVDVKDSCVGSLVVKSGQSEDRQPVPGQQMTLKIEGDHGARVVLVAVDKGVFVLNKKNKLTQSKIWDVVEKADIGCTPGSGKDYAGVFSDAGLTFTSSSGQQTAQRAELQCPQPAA
# wLAT-1A (Homo sapiens), Q01650, sequence (Q01650 whole entry): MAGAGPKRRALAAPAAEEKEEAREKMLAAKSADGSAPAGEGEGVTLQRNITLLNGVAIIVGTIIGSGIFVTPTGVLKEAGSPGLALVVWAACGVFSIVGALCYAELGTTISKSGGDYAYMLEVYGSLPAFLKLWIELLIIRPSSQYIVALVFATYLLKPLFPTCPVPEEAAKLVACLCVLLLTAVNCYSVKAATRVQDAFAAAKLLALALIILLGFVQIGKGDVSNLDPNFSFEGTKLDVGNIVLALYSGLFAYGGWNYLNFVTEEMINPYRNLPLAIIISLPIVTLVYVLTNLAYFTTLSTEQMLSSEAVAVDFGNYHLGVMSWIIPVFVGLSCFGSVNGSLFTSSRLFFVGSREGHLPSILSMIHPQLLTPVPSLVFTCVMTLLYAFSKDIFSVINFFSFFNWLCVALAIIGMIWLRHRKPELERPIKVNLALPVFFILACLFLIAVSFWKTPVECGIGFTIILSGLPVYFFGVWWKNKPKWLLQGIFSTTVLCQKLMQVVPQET
# 6RG (Lolium perenne), sequence (chain, as listed by the source): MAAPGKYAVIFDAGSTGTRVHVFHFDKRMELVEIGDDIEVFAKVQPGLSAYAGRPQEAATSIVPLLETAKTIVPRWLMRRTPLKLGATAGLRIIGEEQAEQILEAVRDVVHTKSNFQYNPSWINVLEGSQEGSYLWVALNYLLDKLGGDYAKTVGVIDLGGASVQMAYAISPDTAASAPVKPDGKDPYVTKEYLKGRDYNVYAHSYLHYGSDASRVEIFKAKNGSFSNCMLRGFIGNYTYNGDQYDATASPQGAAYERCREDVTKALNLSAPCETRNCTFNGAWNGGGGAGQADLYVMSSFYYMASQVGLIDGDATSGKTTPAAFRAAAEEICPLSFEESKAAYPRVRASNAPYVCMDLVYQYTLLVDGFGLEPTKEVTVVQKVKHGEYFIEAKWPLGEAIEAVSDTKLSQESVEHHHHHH
substance,measurement,setting,value
6RG (Lolium perenne),glycan array binding signal (z-score),[1],0.249
"C3b (Homo sapiens), P01024",glycan array binding signal (z-score),[1],-0.644
"wLAT-1A (Homo sapiens), Q01650",glycan array binding signal (z-score),[2],-0.218
MpAFP RI GFP (Marinomonas primoryensis),glycan array binding signal (z-score),[2],-0.54
same,glycan array binding signal (z-score),[3],1.37
"Regenerating Gene IV (Homo sapiens), Q9BYZ8",glycan array binding signal (z-score),Gal(b1-3)Gal,-0.546
same,glycan array binding signal (z-score),[4],-0.615
"HARE (Homo sapiens), Q8WWQ8",glycan array binding signal (z-score),Gal(b1-3)Gal,2.26
"Neurocan (Homo sapiens), O14594",glycan array binding signal (z-score),[5],-0.985
"Siglec-8 (Homo sapiens), Q9NYZ4",glycan array binding signal (z-score),[5],-0.162
same,glycan array binding signal (z-score),[6],0.166
"PILRb (Mus musculus), Q2YSF2",glycan array binding signal (z-score),[7],0.611
Avaren (Actinomycete K97),glycan array binding signal (z-score),[8],-0.081
same,glycan array binding signal (z-score),[6],1.97
"CHI3L1 (Homo sapiens), P36222",glycan array binding signal (z-score),[3],0.123
"PILRa (Mus musculus), Q2YSF3",glycan array binding signal (z-score),[9],-0.146
